# The supplement of paper PMC6555819
# System: PXR:RXRa (NR concentration 270 nM, RXRa partner concentration 90 nM)
# Experiment: PBM binding z-score (relative to random genomic background probes); higher = stronger binding; sequences stand for … in GC…GCGATTGACAGCGTAGAATGAAGG
# In short: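 On custom Agilent 4×180K arrays, double-stranded probes with 34-nt variable regions carried direct-repeat seeds, single-nucleotide variants, half-site ablations or random human genomic background. Ligand-free nuclear receptor dimers were applied for 1 h, and binding was read with antibodies against each partner (one per run). Binding z-scores come from regression-normalized fluorescence, with the random background probes as reference.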
row,Sequence,PBM binding z-score
1,CCAACTAGGTCAGAACAGGACAGTGAAGGATGAT,1.13
2,CATACAGGGTCAGCTAGGCCAGAGAAGGGACGGC,2.24
3,TGAATGACGTTATAAGATCAGGGAACGTTGCAAA,-0.0188
4,ATCTCTCGGTAACCAAGTTCAGTGAATGCCGAAC,1.85
5,CCTAGCAGGCCAATCTGGGTCACCCAAGGCTTGA,1.03
6,GCTTGTCGATCAAGGTTAAGAAAGACTAAGCTAA,0.592
7,ATATGTAGGTTAAGGGTCACTCAGGTTGGTTCGC,5.09
8,GCTGCTAGGTTAGGTTGGTCAGCTAACGGGTACG,-0.364
9,ATCGAAAGGTCGACGAGGTGAGTGTACACCGTTT,3.37
10,CAAACTAGGTCACGAAAGGTCAAGGTCGAATGAC,6.88
11,TAGCCTAGGTCAGATGGGGCCAGTATACGCTATA,3.45
12,ATCGCAAGGTCGTGAGGTGAGTATACAGAAAGGC,1.78
13,TAGCATAGGTCATGGGCCAGTATACCACGCGAAC,3.23
14,TCTGCTAGGTCAGCTGGTCAGCTAACGAGCTGCC,0.279
15,GCTGTTAGGTCAGGTTGGTCAGCTAACGGGTACG,0.645
16,TCGGCTAGGTCAGTTGGTCAGCTAACGAGCTGCC,0.186
17,CCCATTAGTTGACCATAAGGGCAACCGAAGCTCG,0.867
18,TAGCTTAGGTCATTGGGCCAGTATAGTACGCATC,1.97
19,CCTTACGGGGCACTGACAGGTTATAGCATTTGGA,-0.0592
20,TCGAGTAGGTTACCGATGGGGCATTCAGCTTTCT,-0.00678
21,TCTATTAGTTGATTAGGGCATCCGAAACAGCGGA,0.607
22,TCTGCTAGGTCGGTTGGTCAGCTAACGAGCTGCC,-0.617
